HepG2 tox: qHTS for Inhibitors of TGF-b: Cytotox Counterscreen. HepG2 CAGA-GFP viability, ATP luminescence, 18 h. Potency, µM (doses to about 46.1 µM), inactives show at the top dose activity change, negative = cytotoxicity, most hits filed as cytotoxic. 410,000 tested, 0.76% active; also: potency is read from the fitted curve at half-maximal effect
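HepG2 CAGA-GFP cells (1000/well, DMEM with 1% FBS) received compound, then TGF-beta at 500 pg/mL final, and were incubated 18 hours at 37 degrees C. Viability was read by CellTiter-Glo luminescence. Media-only wells were set as complete cell-killing and DMSO as no toxicity.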
IL1B secr inh: qHTS for Inhibitors of Inflammasome Signaling: IL-1-beta AlphaLISA Primary Screen. activity change, % at 57.5 µM. THP-1 LPS/ATP IL-1B secretion, AlphaLISA, 16 h; active compounds read low. 360,000 tested, 4.7% active; in the data active = activity change below about -50%; inconclusive = mostly about -30% to -49%; also: % is scaled to controls: 0 for no effect and ±100 for the full control effect
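Secreted IL-1B measured by AlphaLISA bead assay after 16 h compound exposure of THP-1 cells; compounds (final up to 57.5 uM) added 1 h before LPS (250 ng/mL) and ATP (1.25 mM) stimulation; lower signal means less secretion.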
HT1080 IDH1KD tx: qHTS for induction of synthetic lethality in tumor cells producing 2HG: qHTS for the HT-1080-IDH1KD cell line | HT-1080 IDH1 knockdown viability, ATP luminescence, 48 h | Potency, µM (doses to about 46.1 µM), inactives show at the highest dose activity, negative = toxicity, hits mostly cytotoxic | 360,000 tested, 2% active;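 also: potency is read from the fitted curve at half-maximal effect; 0% = DMSO wells and -100% = cell-free medium wells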
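Assay cells: HT-1080 with IDH1 knockdown, 750 per well, RPMI/5% FBS. Exposure: 48 h at 37 °C following 2 h pre-incubation. Read: CellTiter-Glo luminescence; fitted concentration-response, curve class assigned.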
Giardia killer: Small Molecules that selectively kill Giardia lamblia: qHTS | Giardia lamblia trophozoite viability | activity change, % at 7.66 µM, hits read low | 340,000 tested, 0.15% active | AID 540267, 2011; in the data active = activity change below about -80%; inconclusive = between about -30% and that limit;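 also: parasites exposed to compound for two days anaerobically before the ATP read; % is scaled to controls: 0 for no effect and ±100 for the full control effect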
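Luminescence from cellular ATP indicates surviving trophozoites (100 cells/well) following 48 hrs anaerobic compound treatment at 37 deg C; signal develops 15-30 min at room temperature.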
TGFb SMAD3 inh: qHTS for Inhibitors of TGF-b. HepG2 CAGA-GFP TGF-b/SMAD3 reporter, GFP fluorescence, 18 h; TGF-beta stimulated, 500 pg/mL final. Potency, µM (doses to about 46.1 µM), inactives show at the top dose activity, negative = inhibition, most hits filed as inhibitors. 410,000 tested, 1.2% active; also: potency is read from the fitted curve at half-maximal effect; % is scaled to controls: 0 for no effect and ±100 for the full control effect; nearly all actives have a fitted effect of over 65% in size
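Per well, imaged GFP fluorescence of HEPG2 CAGA-GFP cells gives the signal; cells get compound, then TGF-beta (500 pg/mL final), 18 h at 37 degrees C; %Activity versus -TGF-beta and +DMSO controls.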
HT1080-NT tox: qHTS for induction of synthetic lethality in tumor cells producing 2HG: qHTS for the HT-1080-NT fibrosarcoma cell line; Potency, µM (highest dose often 46.1 µM), for the others: at the highest dose activity, negative = less viability, hits mostly cytotoxic; AID 686970, 2013; 360,000 tested, 1.6% active; HT-1080-NT fibrosarcoma viability, CellTiter-Glo ATP luminescence, 48 h;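 also: NT is the 2HG producing partner of a matched IDH1 knockdown line; potency is read from the fitted curve at half-maximal effect; 0% = DMSO-treated cells and -100% = media-only wells without cells; nearly all actives have a fitted effect of over 55% in size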
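Read-out is CellTiter-Glo luminescence after 10 minutes at room temperature, following 48 hours' compound treatment of HT-1080-NT cells (750 cells/well, RPMI, 5% FBS, 37 degrees C).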
Active calls of the source: *; ? = inconclusive; . = not tested or not shown. This is a sample that favours compounds with a hit; in the whole collection about 6.5% have one here. Unless noted, calls follow the shape of the dose curve; as a rule, active = well fitted curve in the direction sought with a large enough effect; inconclusive = small, poorly fitted or top-dose-only effect, or another doubt; inactive = no such curve, though single readings can be large; an effect the other way counts as inactive or inconclusive.

SMILES	HepG2 tox	IL1B secr inh	HT1080 IDH1KD tx	Giardia killer	TGFb SMAD3 inh	HT1080-NT tox
CCOc1ccc2[nH]c(=O)c(CN(CC3COCCO3)C(=O)c3ccco3)cc2c1 (stereo unspecified)	-46%	2	-1%	-2	1%	1%
Cc1ccc(CCNC(=O)CSCc2nc(-c3ccc(C)cc3)oc2C)cc1	-50%	.	.	.	?	.
O=C(COc1ccccc1)N1CCN=C1SCc1ccc(F)cc1	16%	-97*	-14%	-13	17%	-7%
Cc1ccc(C)c(Cn2c3ccccc3c3cnn(CC(=O)NCCCN4CCOCC4)c(=O)c32)c1	-27%	-55*	?	-11	?	?
COc1ccc(C(=O)Nc2ccc(NC(=O)c3cccc(F)c3)cn2)cc1	-29%	8	-3%	-10	-22%	1%
COc1ccccc1NC(=O)c1ccc(N2CC3CC(C2)c2cccc(=O)n2C3)c(NC(=O)c2ccncc2)c1 (stereo unspecified)	-4%	-13	-2%	-8	41%	7%
CCN(CCCNC(=O)C1CCN(C(=O)c2cc3sccc3n2C)CC1)Cc1ccccc1	-26%	-14	-17%	1	-1%	-7%
CS(=O)(=O)NCCCc1ccccc1	1%	7	7%	14	7%	6%
CC(C)(c1ccccc1)c1ccc(OCCCN2CCNCC2)cc1	22µM*	-80*	21µM*	11	0%	-5%
CCCC(=O)N1CC(=O)Nc2ccc(C)cc2C1c1ccc(F)cc1 (stereo unspecified)	4%	3	1%	1	5%	2%
COc1ccc(NC(=O)Nc2ccc(Cc3ccncc3)cc2)c(OC)c1	-28%	-51*	-10%	1	?	0%
NC(Cc1ccc(C(F)(F)F)cc1)c1csc(Nc2cc(Oc3ccccc3)ncn2)n1 (stereo unspecified)	-89%	-89*	?	.	?	?
COc1cc2c(cc1OC)CN(c1ccc(C(F)(F)F)cn1)CC2	-13%	-90*	?	-3	-3%	?
COc1ccc(C(C)(O)c2nc(-c3cccc(C(F)(F)F)c3)cs2)cc1 (stereo unspecified)	-98%	0	0%	.	?	?
COC(=O)[C@@]12OC[C@]34[C@H]([C@@H](O)[C@@H]1O)[C@@]1(C)C(=O)C(O[C@@H]5OC(CO)[C@@H](O)[C@@H](O)[C@@H]5O)=C[C@@H](C)[C@@H]1C[C@H]3OC(=O)[C@H](OC(=O)/C=C(\C)C(C)(C)OC(C)=O)[C@@H]24 (stereo partly specified)	-27%	-56*	?	?	?	?
C[C@@H]1C=C(C(=O)N2CCN(C)CC2)O[C@H](OCc2ccc(CO)cc2)C1	9%	14	13%	7	4%	21%
COc1ccc(C2CC(=O)N(Cc3cccc(F)c3)c3ccccc3S2)cc1 (stereo unspecified)	-32%	.	.	.	?	.
O=C(CN(Cc1ccc(Br)cc1)S(=O)(=O)c1ccccc1)NCc1cccnc1	-7%	-17	-7%	-16	-1%	-8%
O=C(/C=C/c1ccccc1)NC1CC2CCC1C2 (stereo unspecified)	-1%	1	16%	-1	-1%	18%
CCOC(=O)C1CCCN(C(=O)c2cc(Nc3ccc(OC)c(OC)c3)nc3ccccc23)C1 (stereo unspecified)	-20%	-93*	-12%	-5	-4%	0%
CN(c1ccccc1)S(=O)(=O)c1ccc(NC(=O)c2ccco2)cc1	-6%	-8	-11%	4	16%	-13%
CC(C)Oc1ccc(CNC(=S)Nc2ccccc2)cc1Cl	-27%	4	3%	-16	?	4%
CC(C)c1nc(SCC(=O)NC2CCCCC2)c2ccccc2n1	-3%	-7	7%	-19	2%	11%
NC(=O)CN1CCN(CCN2C(=O)c3cccc4cccc(c34)C2=O)CC1	1%	0	-13%	-19	-2%	0%
O=C(CNC(=O)c1ccc2c(c1)OCO2)N/N=C(Br)/C=C/c1ccccc1	17%	-61*	15µM*	-17	-12%	?
SMILES	HepG2 tox	IL1B secr inh	HT1080 IDH1KD tx	Giardia killer	TGFb SMAD3 inh	HT1080-NT tox
Cc1cc(C)c(NC(=O)Cc2ccc(-n3c(C)nc4cccnc43)cc2)c(C)c1	-25%	.	.	.	13µM*	.
COc1ccccc1-c1cc(C(F)(F)F)nc(S(=O)(=O)CCCC(=O)NC(C)C)n1	-22%	-98*	5.8µM*	9	?	5.8µM*
O=C(Nc1ccc(Cl)cc1)NC1CCCCC1Cc1ccco1 (stereo unspecified)	-53%	-8	?	0	-9%	?
O=C(c1cc2cc(Cl)ccc2[nH]1)N1CCN(c2ccc(F)cc2)CC1	-20%	-85*	-2%	8	15%	3%
O=C1C2C3C=CC(O3)C2C(=O)N1Nc1ccccc1 (stereo unspecified)	-1%	12	-11%	-7	18%	1%
CC(CCc1ccccc1)NC(=O)CCc1cn(C)c2ccccc12 (stereo unspecified)	-16%	-77*	18%	12	0%	25%
CCN(CC)CCOC(=O)c1c(C)oc2ccc(OC)cc12	-4%	-86*	?	5	-1%	-18%
CCOC(=O)Cn1ccc(NC(=O)c2ccc3c(c2)OCO3)n1	-27%	-95*	1%	-1	-23%	1%
CC(C)C(C)NC(=O)CN1C(=O)NC(c2ccccc2)(c2ccccc2)C1=O (stereo unspecified)	11%	-67*	0%	6	2%	0%
O=C(CCn1cnc(-c2ccccc2)c1-c1ccccc1)N/N=C/c1ccccc1O	-43%	230	15µM*	-23	?	13µM*
N#C/C(=C\c1ccc(OCc2ccc(Cl)cc2Cl)cc1)c1nc2ccccc2[nH]1	-12%	.	.	.	-13%	.
COc1ccc(CN(C)CC(O)COC(c2ccccc2)c2ccccc2)c(OC)c1OC (stereo unspecified)	-46%	.	?	27	?	23µM*
CC(C)OCCCNC(=O)c1ccc2c(c1)NC(=O)c1ccccc1S2	-28%	21	?	-6	?	-11%
Cc1ccc(NC2=CC(=O)C(=O)c3ccccc32)c(C)c1	5µM*	-8	1%	19	?	6%
CCN1CCN(c2ccc(S(=O)(=O)N3CCCCC3)cc2NC(=O)Cc2ccc(OC)cc2)CC1	-18%	-80*	?	27	36%	?
CCCCN(C=O)c1c(CC)nc2c(OCCOc3ccccc3)cccn12	-43%	-18	-17%	.	?	-17%
CC1(C)C(C#N)=C(N)OC2=C1C(=O)CCC2	5%	20	9%	-3	-3%	-3%
Cc1csc(SCC(=O)NCCc2ccc(Cl)cc2)n1	-1%	-3	17%	6	9%	3%
